# An excerpt weighted towards active compounds, which were near 6.9% of everything screened.
# Giardia killer: Giardia lamblia killing; Giardia lamblia trophozoite viability; activity change, % at 7.66 µM, hits read low; hit rate 0.15% among 340,000; AID 540267; in the data active = activity change below about -80%; inconclusive = between about -30% and that limit;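 note: parasites exposed to compound for two days anaerobically before the ATP read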
#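 Trophozoite viability was measured as ATP-dependent luminescence, read 15-30 min after reagent addition. Before that, parasites at 100 cells/well were exposed to compounds for 48 h, anaerobically, at 37 deg C.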
# Vif-A3G inh: blocks the Vif interaction with human APOBEC3G | HeLa A3G-eYFP + Vif (tagged APOBEC3G with the HIV-1 protein that degrades it), YFP fluorescence, overnight | Potency, µM (doses to about 46.1 µM), hits mostly inhibitors | hit rate 0.076% among 410,000 | AID 602310; note: nearly all actives have a fitted effect of over 60% in size
# Target sequence (Q9HC16 whole entry, looked up): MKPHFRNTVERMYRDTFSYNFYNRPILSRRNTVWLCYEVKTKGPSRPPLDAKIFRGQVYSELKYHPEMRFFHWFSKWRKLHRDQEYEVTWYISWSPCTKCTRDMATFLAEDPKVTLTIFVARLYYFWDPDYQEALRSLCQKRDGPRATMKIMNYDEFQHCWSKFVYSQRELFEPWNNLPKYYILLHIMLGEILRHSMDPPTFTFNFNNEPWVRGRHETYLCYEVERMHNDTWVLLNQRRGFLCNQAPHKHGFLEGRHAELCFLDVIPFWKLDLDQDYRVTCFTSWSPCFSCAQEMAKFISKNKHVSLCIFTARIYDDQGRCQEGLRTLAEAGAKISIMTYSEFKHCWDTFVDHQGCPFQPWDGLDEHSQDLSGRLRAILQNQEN
#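 Read-out is eYFP fluorescence (Ex 488/Em 500-530) from Vif-expressing HeLa A3G-eYFP cells; more signal means A3G escaped Vif-mediated degradation. Cells plated overnight, compound pinned in, incubated overnight at 37 deg C.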
# IL-1B inflam inh: inhibitors of inflammasome signaling (IL-1 beta secretion) | THP-1 LPS/ATP IL-1B secretion, AlphaLISA, 16 h; hits give low values | activity change, % at 57.5 µM | hit rate 4.7% among 360,000 | AID 743279; in the data active = activity change below about -50%; inconclusive = mostly about -30% to -49%
#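 THP-1 cells pretreated 1 hr with compounds (up to 57.5 uM final), then stimulated with LPS (250 ng/mL final) plus ATP (1.25 mM final); secreted IL-1B measured by AlphaLISA after 16 hr, decreased signal indicating inhibition.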
# SW480 rerep: DNA re-replication induction in SW480 cells; SW480 DNA re-replication, Hoechst DNA content imaging, 48 h; AID 624297; Potency, µM (highest dose often 46.1 µM), usual class: activators; hit rate 1.8% among 340,000; note: nearly all actives have a fitted effect of over 55% in size
#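 Image-based read-out: total Hoechst fluorescence of nuclei (405 nm excitation, 500-530 nm emission), with hits raising the fraction of high-intensity nuclei. SW480 colon cells incubated 48 hr with compounds at 37 C.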
# MCF10A rereplic: DNA re-replication induction in MCF 10a cells; MCF 10A DNA re-replication, Hoechst nuclear intensity, 48 h; Potency, µM (top dose mostly 46.1 µM), usual class: activators; hit rate 2.9% among 350,000; AID 624296; note: nearly all actives have a fitted effect of over 50% in size
# Vif-A3F inh: blocks the Vif interaction with APOBEC3F; Potency, µM (doses to about 46.1 µM); AID 602313; hit rate 0.2% among 390,000; HeLa A3F-eYFP + Vif (tagged APOBEC3F with the HIV-1 protein that degrades it), YFP fluorescence increase; note: nearly all actives have a fitted effect of over 65% in size
#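 HeLa cells stably expressing Vif plus C-terminally eYFP-tagged A3F were seeded, incubated overnight at 37 deg C, dosed with compound, incubated overnight again at 37 deg C. Yellow fluorescence (Ex 488/Em 500-530) reported blocked Vif-mediated A3F-eYFP degradation.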
# Numbers stand for hits; . = inactive; ? = inconclusive; / = no result given; [ ] = remark or other dose. Unless noted, calls come from the whole dose curve; as a rule, active = well fitted curve in the direction sought with a large enough effect; inconclusive = small, poorly fitted or top-dose-only effect, or another doubt; inactive = no such curve, though single readings can be large; an effect the other way counts as inactive or inconclusive.
SMILES,Giardia killer,Vif-A3G inh,IL-1B inflam inh,SW480 rerep,MCF10A rereplic,Vif-A3F inh
CCOC(=O)CN(C#N)c1nc(N(C)C)nc(N(C)C)n1,.,.,.,.,.,.
COc1ccc(C2=NN(C(=O)CN3CCCCC3)C(c3ccc(C)cc3)C2)cc1 (configuration not stated),.,.,-87,.,.,.
CC(=O)Nc1ccc(/C=C/c2ccccn2)cc1,/,.,/,/,/,/
O=[N+]([O-])c1ccc(/C=C/c2cc(Cl)nc3ccccc23)cc1,/,.,/,/,/,/
COc1ccc(CCNC(=O)CCS(=O)(=O)c2cc3c(cc2Cl)NC(=O)CO3)cc1OC,/,.,/,/,/,.
O=C(Nc1ccc(N2CCN(C(=O)c3ccccc3)CC2)cc1)c1cccnc1,.,.,-57.9,.,.,.
CSc1nc2ccc(Cl)cc2[nH]1,.,.,.,.,.,.
C=CCOC(/C=C/c1ccccc1)C[Si](C)(C)C (configuration not stated),.,.,/,/,/,/
CCN(CC)CCCNC(=O)c1cc2c(-c3cccc(OC)c3)nn(C)c2s1,.,.,?,?,?,.
Cc1cccc(Cn2c(SCc3ccc(C(=O)NCc4ccccc4)cc3)nc3cccnc32)c1,/,.,/,/,/,.
COc1ccc2c(c1)O[C@@H](c1ccc3c(c1)OCO3)[C@H](OC(=O)Nc1cc(OC)c(OC)c(OC)c1)C2=O,/,/,/,16.4µM,3.66µM,/
Cc1ccc2c(c1)N(C(=O)Nc1cccc3c1CCCC3)CCO2,/,.,/,/,/,.
COc1ccc(CCc2ccc3cc(OC)ccc3n2)cc1,.,.,-55,.,.,.
Cc1ccc(NNC(=O)c2ccno2)cc1C,.,.,.,.,.,.
C=CCNC(=S)N/N=C/c1ccc(N(CC)Cc2ccccc2)cc1,.,.,.,18.4µM,?,.
Cc1ccccc1-c1nc2c(s1)CCc1onc(-c3ccc(Cl)cc3)c1-2,.,.,.,.,.,.
CCCCCCCCCC[n+]1cccc2cc(Cl)ccc21,/,.,/,/,/,/
COc1ccc(-c2cc(C(F)(F)F)nc(N3CCN(C)CC3)n2)cc1,.,.,-65.0,.,?,.
CCN(CC)C(=O)C1CCN(Cc2cccc(OCc3ccccc3)c2)CC1,.,.,.,.,.,.
O=C(/C=N/NC(=O)c1ccccc1Br)c1ccccc1,.,.,.,.[1.84 µM],.,.
COc1ccc2c(c1)cc1c(=O)n(CC(=O)NCCCc3ccccc3)nc(C)n12,/,.,/,/,/,.
CC(=O)NCCc1csc(-c2ccccc2)n1,.,.,.,?,6.5µM,.
CCCCOC(=O)NC1CCc2cc(OC)c(OC)c(OC)c2-c2ccc(SC)c(=O)cc21 (configuration not stated),.,.,.,?,?,.
CCn1c2ccccc2c2cc(NC(=O)COc3ccc(OC)cc3)ccc21,.,.,.,.,.,.
CC(C)NC(=O)c1sc2nc3c(c(-c4cccs4)c2c1N)CN(C)CC3,.,.,.,.,.,.
SMILES,Giardia killer,Vif-A3G inh,IL-1B inflam inh,SW480 rerep,MCF10A rereplic,Vif-A3F inh
Cc1cc(C(=O)NNc2ccc(Cl)cc2)no1,.,.,.,.,7.31µM,.
O=C(c1ccccc1)C1CCc2occc2C1=O (configuration not stated),.,.,.,.,.,.
COc1ccccc1C(=O)N1c2ccccc2C(C)(c2ccc(Cl)cc2)CC1(C)C (configuration not stated),/,.,/,/,/,.
CC(=O)OCC(=O)[C@@]12OC(C)(C)O[C@@H]1C[C@H]1[C@H]3C[C@H](F)C4=CC(=O)C=C[C@@]4(C)[C@]3(F)[C@H](O)C[C@@]12C,/,/,/,.,.,/
OC(C1=CC(=Cc2ccncc2)c2ccccc21)c1ccncc1 (configuration not stated),.,.,-59,.,.,.
Cc1ccc2[nH]c(=O)c(CN(CCCO)Cc3nnnn3Cc3ccccc3)cc2c1,.,.,/,/,/,/
CC(=O)NCCC(Cc1ccccc1)c1ccco1 (configuration not stated),?,.,.,.,.,.
CCCn1c(C(O)c2ccc3c(c2)OCO3)nc2ccccc21 (configuration not stated),.,.,?,15µM,?,.
Cn1c(=N)n(CC(=O)c2ccc(Br)s2)c2ccccc21,.,.,-95,.,.,.
Cc1ccc(S(=O)(=O)c2nc(S(=O)(=O)c3ccccc3)sc2N2CCN(C)CC2)cc1,.,.,-66,.,23µM,.
Cc1ccc(C(=O)Nc2cccc(N(C)S(C)(=O)=O)c2)cc1S(=O)(=O)Nc1ccccc1,.,.,-68,.,?,.
S=C(Nc1ccc(Br)cc1)NC1CCCCC1,.,.,-91,.,?,.
NC(N)=NCC(O)CN(c1ccccc1)c1ccccc1 (configuration not stated),.,.,-82,.,.,.
COCCNCCCOc1ccc(C(C)(C)c2ccccc2)cc1,.,.,.,.,20.6µM,.
CCCCCCCCCCOC(=O)Cn1c(COc2cccc(C)c2)[n+](C)c2ccccc21,.,.,-96.5,.,?,.
CCOC(=O)c1ccc2c(c1)N(CC(=O)Nc1ccc(C)cc1C)C(=O)c1ccccc1S2,/,.,/,/,/,.
Cc1cccc(C(=O)NC2CC3CCCC(C2)N3S(=O)(=O)c2ccccc2)c1 (configuration not stated),.,.,-56,.,.,.
O=C(Nc1cc(C(F)(F)F)ccc1Cl)c1cnn(-c2ccccc2)c1-n1cccc1,/,.,/,/,/,.
Cc1cc(C(=O)NCCc2ccc(Cl)cc2)no1,.,.,.,.,6.51µM,.
Cc1ccc(C[n+]2cc(-c3ccc(Cl)cc3)n3c2CCC3)cc1,.,.,-92.5,.,.,.
CC(C)OCC(O)CN1CCN(CCN2C(=O)c3cccc4cccc(c34)C2=O)CC1 (configuration not stated),.,.,.,?,?,.
Cc1nc(OCC(=O)c2ccc(Cl)cc2)c(C#N)c2c1COC(C)(C)C2,.,.,.,21µM,4.6µM,.
CNCC(C)COc1ccccc1OCc1ccccc1 (configuration not stated),.,.,.,.,.,.
Cc1ccc(C(=O)Nc2nnc(S(=O)(=O)N(C)Cc3ccc(F)cc3)s2)cc1,/,.,/,/,/,.
COc1ccc(CCN(C)Cc2c(O)ccc3cc(Br)ccc23)cc1OC,.,.,-94.1,.,?,.
Cc1c(-c2nsc(NC(=O)c3cccs3)n2)nnn1-c1ccc(Cl)cc1,/,.,/,/,/,.
O=C(Nc1cccc(S(=O)(=O)C(F)F)c1)c1ccc(S(=O)(=O)N2CCCCC2)cc1,.,.,-61.9,.,.,.
O=C(Cn1c(COc2ccccc2)nc2ccccc21)Nc1cc(Cl)cc(Cl)c1,?,.,.,.,11.6µM,.

# High-throughput results from PubChem.
